Out of some 310,000 compounds screened, about 14,000 (4.5%) showed an effect of 50% or more. Effects have a minus sign here. This is one part of a sample in which strong results are shown more often than they occur.
molecular target: human ether-à-go-go-related gene (hERG) potassium channel (human, UniProt Q12809); test: primary screen, population patch clamp on CHO cells stably expressing hERG; higher = less effect of the substance
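Note: peak tail current of the secondary pulse compared with the same well before compound.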

Sequence of human ether-à-go-go-related gene (hERG) potassium channel (Q12809 whole entry, looked up): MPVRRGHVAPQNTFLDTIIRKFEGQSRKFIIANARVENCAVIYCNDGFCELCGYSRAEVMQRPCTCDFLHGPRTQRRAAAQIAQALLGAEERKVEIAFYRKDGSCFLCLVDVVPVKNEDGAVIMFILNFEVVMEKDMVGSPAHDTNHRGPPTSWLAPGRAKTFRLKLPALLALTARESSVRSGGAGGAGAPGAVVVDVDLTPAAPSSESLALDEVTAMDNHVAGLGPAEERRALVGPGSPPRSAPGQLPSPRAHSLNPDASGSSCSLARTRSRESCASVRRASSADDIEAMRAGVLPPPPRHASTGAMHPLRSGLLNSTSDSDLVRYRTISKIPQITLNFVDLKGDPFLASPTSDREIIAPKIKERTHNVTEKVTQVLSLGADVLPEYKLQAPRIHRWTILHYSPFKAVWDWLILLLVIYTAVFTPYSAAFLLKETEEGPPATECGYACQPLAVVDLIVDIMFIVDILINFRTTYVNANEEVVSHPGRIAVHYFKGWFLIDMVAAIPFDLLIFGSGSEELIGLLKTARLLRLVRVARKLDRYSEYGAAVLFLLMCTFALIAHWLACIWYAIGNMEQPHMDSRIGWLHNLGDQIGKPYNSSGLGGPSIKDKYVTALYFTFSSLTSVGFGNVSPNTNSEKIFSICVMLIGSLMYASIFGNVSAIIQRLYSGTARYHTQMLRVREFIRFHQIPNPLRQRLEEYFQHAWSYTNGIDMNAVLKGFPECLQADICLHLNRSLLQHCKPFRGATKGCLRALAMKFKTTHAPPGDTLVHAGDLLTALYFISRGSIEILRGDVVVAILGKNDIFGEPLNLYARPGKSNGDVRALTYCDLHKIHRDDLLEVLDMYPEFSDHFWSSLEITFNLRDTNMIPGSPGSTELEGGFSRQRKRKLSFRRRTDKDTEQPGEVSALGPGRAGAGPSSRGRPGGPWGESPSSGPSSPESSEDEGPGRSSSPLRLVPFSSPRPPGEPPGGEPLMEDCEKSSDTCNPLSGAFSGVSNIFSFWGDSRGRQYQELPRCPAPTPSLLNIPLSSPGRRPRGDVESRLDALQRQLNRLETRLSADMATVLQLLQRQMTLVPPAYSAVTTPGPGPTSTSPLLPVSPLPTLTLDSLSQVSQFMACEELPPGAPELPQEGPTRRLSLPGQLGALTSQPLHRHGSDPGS

Compound | hERG current change (%, negative = inhibition) at 10uM [%]
CC(C)(C)c1ccc(S(=O)(=O)NCc2ccc(C(=O)NCC3CCCO3)cc2)cc1 (centres unmarked) | 13.8
COc1cccc(NC(=S)N/N=C2\CC(C)(C)Oc3ccc(O)cc32)c1 | 3.3
COc1ccc(N2C(=O)NC(=O)C(CCc3ccncc3)(CCc3ccncc3)C2=O)cc1 | -23.6
O=S(=O)(c1ccc(Br)cc1Cl)N1CC[NH+](CCO)CC1.[Cl-] | 3.35
O=C(Nc1cc([N+](=O)[O-])ccc1N1CCCC1)c1ccccc1 | -33.3
CCOC(=O)c1ccc(NC(=O)NS(=O)(=O)c2ccc(C)cc2)cc1 | 10.9
C/C(=N\NC(=O)C1(C)CC1(Br)Br)c1ccc(NC(=O)c2ccc(C)o2)cc1 (centres unmarked) | -8.92
Fc1ccccc1-c1nc(NCCCN2CCOCC2)c2ccccc2n1 | -45.9
CC1CC(C)CN(c2ncnc3c2cnn3-c2ccc(Cl)cc2)C1 (centres unmarked) | 3.17
CCCN=C(C)c1c(-c2ccccc2)[nH]n(-c2nc3ccccc3s2)c1=O | -7.79
Cc1c(C(=O)NCCN2CCCC(O)C2)oc2c(F)cccc12 (centres unmarked) | -1.78
CC(C)Cn1c(N)c(C(=O)COC(=O)c2ccccc2Cl)c(=O)n(C)c1=O | -41.7
O=C(CCCOc1ccccc1)Nc1ccc(Br)cc1 | 22.3
COCCCn1c(SCC(=O)Nc2sc3c(c2C#N)CCCC3)nnc1-c1ccncc1 | -49.4
O/N=C/c1cccc[n+]1CCCCCC[n+]1ccccc1/C=N/O.[Br-] | 20.1
Cc1cc(N2CCN(c3cccc(C(F)(F)F)c3)CC2)n2nc(C)nc2n1 | -61.9
Cc1ccc(Cn2c(C3CCCN3c3nc(C)cs3)nc3cc(C(F)(F)F)ccc32)cc1 (centres unmarked) | 0.159
Cc1cc(C)cc(NC(=O)CSc2nnc(-c3ccccc3)n2N)c1 | 6.38
Cc1ccc(N2CCN(C3=NC(=O)C(Cc4ccccc4)S3)CC2)cc1 (centres unmarked) | -40.1
O=C(NCC1CCCO1)c1ccc(Cl)c(S(=O)(=O)N2CCOCC2)c1 (centres unmarked) | 12.7
O=C(NC1CCN(Cc2ccccc2)CC1)C1CCN(c2nnc(-n3cccc3)s2)CC1 | -59
COc1ccc(NC(=O)C2Cc3ccccc3O/C2=N\O)cc1 (centres unmarked) | 13.8

Compound | hERG current change (%, negative = inhibition) at 10uM [%]
Cc1nc(Nc2nc3ccccc3o2)nc(C)c1C | 10.3
CN(C)CCCN(C(=O)c1ccc(S(=O)(=O)N2CCOCC2)cc1)c1nc2ccc(F)cc2s1.Cl | -58.7
O=C(c1ccc2c(c1)OCO2)C1CCCN(Cc2ccc3cccc(F)c3n2)C1 (centres unmarked) | -87
CCN1CCc2nc3ccccc3c(C(=O)Nc3ccc(C#N)cc3)c2C1 | -71
O=C(CN1C(=O)C2CC=CCC2C1=O)NCC(=O)Nc1ccc(F)c(F)c1F (centres unmarked) | 7.55
CCN(CC)CCn1c(=N)n(CC(O)c2ccc(OC)c(OC)c2)c2ccccc21.Cl (centres unmarked) | 14.4
CN(Cc1ccccc1)c1cc(Cl)nc(N)n1 | -1.61
O=C(CSc1nnc(-c2ccncc2)n1Cc1ccco1)Nc1ccccc1F | -20.4
Cc1ccc2c(c1)N(CCC(=O)NCCN1CCOCC1)C(=O)CO2 | -2.16
CN(C)C1=NC[C@H](Cc2ccccc2)N1CC1CCCCC1 | -14.6
O=C(CN1CCOCC1)Nc1cc([N+](=O)[O-])ccc1Cl | -17
CCC(=O)Nc1cc(C(=O)O)ccc1Sc1ccc(C)cc1 | 4.85
Cc1cc(C)cc(C(=O)NCCCc2ccccc2)c1 | -4.26
COc1ccc(N(C(C)=O)S(=O)(=O)c2cccs2)cc1 | 7.03
OC1CN=C2CCCc3c2n(c2ccc(Cl)cc32)C1 (centres unmarked) | -72.3
COc1ccccc1-n1cnnc1SCC(=O)c1cc(C)n(Cc2cccs2)c1C | -27.8
Cc1ccc(C(=O)N(CCCN(C)C)c2nc3ccc(Cl)cc3s2)cc1C.Cl | -56.4
Cc1ccc(NNC(=O)c2ccno2)c(C)c1 | 11.1
O=C(CCc1nc2ccccc2c(=O)[nH]1)N1CCN(S(=O)(=O)c2ccccc2Br)CC1 | -51.3
Cc1onc(-c2ccccc2)c1C(=O)OCCOc1ccc([N+](=O)[O-])cc1[N+](=O)[O-] | -17.9
CCC1CCCCN1C(=O)CSc1nnc(-c2ccco2)o1 (centres unmarked) | 4.11
Cc1cc(=O)oc2cc(OCC(=O)N/N=C/c3ccccc3O)ccc12 | 23.9

Compound | hERG current change (%, negative = inhibition) at 10uM [%]
O=C(CCSc1ccccn1)c1ccccc1 | 8.82
O=C(Cc1cccs1)N/N=C/C(Br)=C/c1ccccc1 | 10.1
Nc1nnc(SCCCC(=O)c2ccc(Br)cc2)s1 | 26.5
O=C(NCc1ccccc1)N1CCN(c2ccccc2F)CC1 | 1.22
Cc1ccccc1NCN1C(=O)C2CCC(C)(C1=O)C2(C)C (centres unmarked) | -0.978
O=C(COC(=O)c1cc(=O)c2ccccc2o1)Nc1ccc2ccccc2c1 | 17.6
Cc1nn(Cc2ccccc2Cl)c(C)c1NC(=O)Cn1nc([N+](=O)[O-])c(Cl)c1C | 7.21
CC(=O)c1cccc(OCC(=O)N2CCN(CC(=O)Nc3cccc(F)c3)CC2)c1 | -42.2
CCOC(=O)c1[nH]c2ccc(OCC)cc2c1NC(=O)CN1CCC2(CC1)OCCO2 | -25.7
CCOc1cc(-c2ccc(N)c(OCC)c2)ccc1N | -10.2
Cc1ccc(NC(=O)c2ccc(NCCCN3CCC(C)CC3)c([N+](=O)[O-])c2)c(C)c1 | -19.4
Cc1sc(NC(=O)C2=COCCO2)nc1-c1ccc(F)cc1 | 15.5
O=CN1CCN(C(=O)c2cccc([N+](=O)[O-])c2)CC1 | -4.11
Cc1sc(N)c(C(=O)c2ccccc2)c1C | 9.41
COc1ccc(-c2cccc(C(=O)Nc3ccc(C)cc3)c2)cc1 | 16.9
COc1cccc(CC2(CO)CCCN(Cc3c(C)cc(C)cc3-n3cccn3)C2)c1 (centres unmarked) | -84.4
Fc1ccccc1OCCCCCCN1CCCC1 | -38.2
COc1ccccc1-n1c(=O)oc2ccc(Cl)cc2c1=O | -7.54
O=C(CSc1nc2ccc([N+](=O)[O-])cc2[nH]1)c1ccc(Cl)cc1 | 12.1
Cc1c(NC(=O)C2CC(c3ccc(F)cc3)=NO2)c(=O)n(-c2ccccc2)n1C (centres unmarked) | -3.93
CC(C)c1ccc(OCC(=O)N2CCN(C(=O)c3ccco3)CC2)cc1 | -49.1
OCCC1CN(Cc2nc(-c3ccccc3)cs2)CCN1C1CCCC1 (centres unmarked) | -66.4

Compound | hERG current change (%, negative = inhibition) at 10uM [%]
Cc1cc(C)c(C)c(OCCOCCN2CCN(C)CC2)c1 | -1.93
CC(=O)N1CCc2cc(S(=O)(=O)NC(CC(C)C)C(=O)N3CCCC3)ccc21 (centres unmarked) | -20.2
CC(=O)c1cccc(NC(=O)C(C)OC(=O)Cc2c[nH]c3ccccc23)c1 (centres unmarked) | -2.32
Cc1ccc(NS(=O)(=O)c2ccc(-c3ccc(=O)[nH]n3)o2)cc1N(C)C | 1.5
CCn1c(P(C)(=O)[O-])nc2ccccc21.[Na+] | 8.91
Cc1ccc(S(=O)(=O)N2CCOCC2)cc1NC(=O)Cn1ccsc1=N.Cl | -5.64
Cc1nc(-c2ccc(S(=O)(=O)N3CCOCC3)cc2)cs1 | 12.8
Cc1occc1C(=O)N1CCN(C(=O)C2CCCO2)CC1 (centres unmarked) | -12.2
Cc1cc(S(=O)(=O)Nc2ccc(C(=O)NCC(c3ccco3)N3CCCCC3)cc2)ccc1F (centres unmarked) | -41.2
O=S(=O)(N1CCCCC1)N1CCN(c2ccc(F)cc2)CC1 | -35.9
CC(=O)Nc1ccc(Oc2cc(C#N)c(C#N)cc2N2CCOCC2)cc1 | -16.9
COC(=O)Cc1ccc(NC(=S)NCc2ccc(F)cc2)cc1 | -74.4
CCC(C)NC(=O)CN(C1CCCCC1)S(C)(=O)=O (centres unmarked) | 9.11
CC(=O)c1cccc(NC(=O)/C(=C/c2ccco2)NC(=O)c2ccco2)c1 | -18.6
CCOc1ccccc1CN1CCCC(C(=O)c2cc(F)ccc2F)C1 (centres unmarked) | -50.8
Cc1nc(-n2nnc3ccccc32)c2c3c(sc2n1)CCCC3 | -50.1
CCCn1c(SC(C)C(=O)N2CCOCC2)nc2ccc(Br)cc2c1=O (centres unmarked) | -56.1
COc1cnc(SC)nc1Nc1ccc(C#N)cc1 | -66.8
Cc1ccccc1CN1CCC(CNC(=O)C2CCCN(c3ncnc4c3nc3n4CCCCC3)C2)CC1 (centres unmarked) | -7.3
Cc1c(C(=O)Nc2ccccc2)c2cc(O)ccc2n1Cc1ccccc1 | 4.2
